A selection: hits, their analogues and other compounds. The true share with any hit is near 12%.
BAZ2B inh = qHTS Assay for Inhibitors of BAZ2B; Bromodomain adjacent to zinc finger domain protein 2B (Homo sapiens), Q9UIF8; AlphaScreen BAZ2B-H3K14Ac peptide displacement; Potency, µM (series often up to 114 µM), without a hit: at the top dose activity change, negative = inhibition, usual class: inhibitors; hit rate 4.4% among 360,000; AID 504333, 2011; also: % is scaled to controls: 0 for no effect and ±100 for the full control effect; nearly all actives have a fitted effect of over 60% in size
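Compounds, titrated to a top concentration of 110 uM, were incubated 30 min at room temperature with preformed BAZ2B/acetyl-K14 H3 peptide complex (50 nM each). Proximity signal was measured by AlphaScreen after 20 min with beads.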
HP1b binding inh = HTS for Inhibitors of HP1-beta Chromodomain Interactions with Methylated Histone Tails | AlphaScreen HP1-beta / biotin-H3K9me3 peptide binding | Potency, µM (top dose mostly 114 µM), for the others: top-dose activity change, negative = inhibition, usual class: inhibitors | hit rate 0.56% among 390,000; also: nearly all actives have a fitted effect of over 70% in size
Target sequence (P83916 whole entry, looked up): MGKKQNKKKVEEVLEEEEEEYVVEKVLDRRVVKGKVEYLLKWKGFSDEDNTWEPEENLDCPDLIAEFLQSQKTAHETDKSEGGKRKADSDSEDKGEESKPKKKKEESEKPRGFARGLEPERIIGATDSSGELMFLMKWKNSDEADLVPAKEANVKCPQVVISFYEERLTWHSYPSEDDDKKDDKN
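HP1-beta protein (50 nM final) preincubated 30 min at room temperature with biotinylated H3(1-18)K9me3 peptide (50 nM) in PBS pH 7.4, 0.01% Tween-20, then compound added for 30 min. AlphaScreen streptavidin donor/nickel chelate acceptor beads (10 ug/mL final), 30 min dark, luminescence read.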
G9a inh = qHTS Assay for Inhibitors of Histone Lysine Methyltransferase G9a; Histone-lysine N-methyltransferase EHMT2 (Homo sapiens), Q96KQ7; G9a H3K9 monomethylation, AlphaScreen, 2 h; Potency, µM (doses to about 102 µM), for the others: at the top dose activity, negative = inhibition, actives largely listed as inhibitors; hit rate 8.8% among 350,000; also: % is scaled to controls: 0 for no effect and ±100 for the full control effect; nearly all actives have a fitted effect of over 75% in size
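AlphaScreen detection with an anti-monomethyl H3K9 antibody quantified product after a 2 h room-temperature reaction containing 500 nM biotinylated H3K9 peptide, 20 µM SAM and 20 nM enzyme, which had been preincubated 15 min with compound.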
JMJD2A Tudor = qHTS Assay for Inhibitors of JMJD2A-Tudor Domain; Lysine-specific demethylase 4A (Homo sapiens), O75164; AlphaScreen JMJD2A-Tudor / H3K4me3 peptide binding; Potency, µM (top dose mostly 114 µM), without a hit: at the top dose activity change, negative = inhibition, usual class: inhibitors; hit rate 4.4% among 390,000; AID 504339, 2011; also: % is scaled to controls: 0 for no effect and ±100 for the full control effect; nearly all actives have a fitted effect of over 50% in size
PLK1 PBD inh = qHTS for Inhibitors of PLK1-PDB (polo-like kinase 1 - polo-box domain): Primary Screen. Plk1 PBD binding of FITC phosphopeptide, fluorescence polarization. Potency, µM, without a hit: max response, negative = inhibition, usual class: inhibitors. hit rate 2.8% among 360,000. AID 720504, 2013; also: series mostly up to about 57 µM; % is scaled to controls: 0 for no effect and ±100 for the full control effect; nearly all actives have a fitted effect of over 65% in size
Target sequence (P53350 whole entry, looked up, the tested form may be a part): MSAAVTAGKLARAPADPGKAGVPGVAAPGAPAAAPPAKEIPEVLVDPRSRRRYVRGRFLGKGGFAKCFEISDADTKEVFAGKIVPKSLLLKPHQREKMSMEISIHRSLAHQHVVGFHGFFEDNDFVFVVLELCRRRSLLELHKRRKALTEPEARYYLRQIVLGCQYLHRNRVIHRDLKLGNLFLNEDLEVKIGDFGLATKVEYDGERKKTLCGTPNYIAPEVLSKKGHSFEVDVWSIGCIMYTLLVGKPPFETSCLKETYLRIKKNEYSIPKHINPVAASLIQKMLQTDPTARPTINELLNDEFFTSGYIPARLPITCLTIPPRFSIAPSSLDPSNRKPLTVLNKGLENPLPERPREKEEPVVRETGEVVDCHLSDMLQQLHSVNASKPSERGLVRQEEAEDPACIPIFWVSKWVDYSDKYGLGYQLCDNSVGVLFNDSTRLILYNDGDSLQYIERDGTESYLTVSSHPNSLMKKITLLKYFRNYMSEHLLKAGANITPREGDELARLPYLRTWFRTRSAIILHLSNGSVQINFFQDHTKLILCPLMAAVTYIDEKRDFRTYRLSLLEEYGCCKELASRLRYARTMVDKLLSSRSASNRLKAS
Sfp PPTase inh = qHTS Assay for Inhibitors of Bacillus subtilis Sfp phosphopantetheinyl transferase (PPTase); AID 1490, 2009; hit rate 3.5% among 310,000; Potency, µM, for inactives: largest response in the series, negative = inhibition, most hits filed as inhibitors; 4'-phosphopantetheinyl transferase ffp (Bacillus subtilis), Q9F4F7; Biochemical Sfp PPTase activity, qHTS;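 also: the enzyme is Sfp with the accession as filed and its product quenches rhodamine fluorescence; 0% = enzyme reaction without inhibitor and -100% = no enzyme wells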
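Reaction rates are the 30-min fluorescence difference (ex 525, em 598 nm) in wells containing 15 nM Sfp, 5 uM rhodamine-CoA and 12.5 uM BHQ-2-YbbR at pH 7.6 with 10 mM MgCl2.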
The depositor's hits bear a star; ? = inconclusive; nt = no result given; ! = not confirmed by another sample; [ ] = dose if it differs, or a comment. Calls follow the shape of the dose curve; as a rule, active = well fitted curve in the direction sought with a large enough effect; inconclusive = small, poorly fitted or top-dose-only effect, or another doubt; inactive = no such curve, though single readings can be large; an effect the other way counts as inactive or inconclusive. Potency is read from the fitted curve at half-maximal effect.

SMILES	BAZ2B inh	HP1b binding inh	G9a inh	JMJD2A Tudor	PLK1 PBD inh	Sfp PPTase inh
COc1ccccc1N=Nc1ccc(N)c(C)c1	35.5µM*	?	24.5%[2.33 µM]	44.7µM*	-13.3%	1.0%
Cc1ccc2[nH]c(C)c(CCNCc3cccnc3)c2c1	?	22.7%	50.1µM*	7.0%	-2.0%	-2.3%
CC1=CC(=O)NP(=O)(Oc2ccc3ccccc3c2)N1 (configuration not stated)	nt	14.1µM*	3.55µM*	44.7µM*	6.7µM*	7.94µM*
O=[N+]([O-])c1ccc(CNCCc2ccccc2)cc1	50.1µM*	?	7.94µM*	20µM*	4.3%	-18.9%
S=c1[nH]nc(-c2ccco2)n1Cc1ccccc1	-24.9%	-6.3%	?	7.08µM*	-10.4%	22.9%
CS(=O)(=O)N1CCC2(CC1)CN(Cc1ccncc1)C2	nt	nt	4.1%[12.7 µM]	nt	nt	-1.6%
COc1cc(CN2CCc3nc(N4CCN(c5ncccn5)CC4)ncc3C2)cc(OC)c1OC	44.7µM*	-14.4%	?	50.1µM*	nt	nt
O=C1C(Cl)=C(N2CCOCC2)C(=O)N1c1ccccc1F	-26.7%	75.9%	35.5µM*	-12.3%	-13.4%	8.8%
O=C(Cc1ccccc1)N1CCN(C2CCCC2)CC1	?	-33.6%	-30.6%[2.33 µM]	31.6µM*	-6.9%	89.1µM*
Cc1ccc(-c2nc(CN3C(=O)CN=C(c4ccccc4)c4cc(Cl)ccc43)c(C)o2)cc1	-0.7%	46.5%	-31.0%[59 µM]	0.7%	nt	nt
NCCCC[C@H](NC(=O)[C@H](Cc1ccccc1)NC(=O)[C@H](CCCN=C(N)N)NC(=O)[C@@H](N)Cc1ccc(O)cc1)C(N)=O	nt	nt	21.8%[59 µM]	nt	nt	13.7%
NCCCC[C@H](N[C@@H](CCc1ccccc1)C(=O)O)C(=O)N1CCC[C@H]1C(=O)O	-3.6%	66.3%	10µM*!	-16.5%	-8.3%	17.4%
C=CCN1C(=O)/C(=C/c2cc(C)n(-c3ccccn3)c2C)C(=O)NC1=S	-5.2%	25.9%	?	-18.6%	2.38µM*	?
CN1C(=O)C(=Cc2ccc(N3CCCCCC3)o2)C(=O)N(C)C1=S	?	-50.1%	44.7µM*	?	61.6%	-22.4%
O=c1[nH]c(=O)n(Cc2ccco2)c(O)c1C=NCc1ccco1	56.2µM*	6.5%	-4.4%[0.501 µM]	-16.0%	-17.4%	25.1µM*
Oc1ccc(/C=N/NP(=S)(c2ccccc2)c2ccccc2)cc1	?	?	?	?	23.8µM*	?
Cn1c(N)c(Sc2ccccc2[N+](=O)[O-])c(=O)n(C)c1=O	-1.6%	4.9%	44.7µM*	-4.9%	-24.7%	-12.7%
Fc1ccc(C(OCCN2CCCC2)c2ccc(Br)cc2)cc1 (configuration not stated)	-0.2%	45.9%	-9.0%[59 µM]	5.2%	-4.3%	39.8µM*
Cc1ccc(/C=C2/C(=O)NC(=O)N(C)C2=O)cc1	-33.3%	20.3%	-26.5%[59 µM]	-14.4%	10.6µM*	?
O=c1c2ccccc2nc(/C=C/c2ccccc2)n1-c1ccc(O)cc1	-21.2%	1.3%	5.4%	-22.4%	-10.2%	11.3%
Fc1ccc(C(OCCN2CCN(CCCc3ccccc3)CC2)c2ccc(F)cc2)cc1	nt	-20.9%	?	50.1µM*	nt	12.2%
C=C(C)[C@]12C[C@@H](C)[C@@]34OC(Cc5ccccc5)(O[C@@H]1[C@@H]3C=C(COC(=O)Cc1cc(I)c(O)c(OC)c1)C[C@]1(O)C(=O)C(C)=C[C@@H]41)O2	nt	nt	-4.4%[59 µM]	nt	nt	33.8%
COC(=O)Cn1cc(/C=C2\C(=O)NC(=O)N(c3ccccc3)C2=O)c2ccccc21	-4.4%	31.0%	-4.9%	-24.7%	?	-24.4%
Clc1ccccc1CNCCc1c[nH]c2ccccc12	nt	nt	nt	nt	0.4%	nt
NCCCCN=C(N)N	nt	nt	28.7%[12.7 µM]	nt	nt	4.5%
SMILES	BAZ2B inh	HP1b binding inh	G9a inh	JMJD2A Tudor	PLK1 PBD inh	Sfp PPTase inh
C=CCn1c(-c2ccc([N+](=O)[O-])cc2)n[nH]c1=S	-3.7%	6.0%	5.62µM*	8.91µM*	-11.9%	-9.8%
O=c1[nH]c(=S)n(-c2ccc(F)cc2)c(O)c1/C=N/N1CCOCC1	?	39.0%	44.7µM*	8.1%	4.7%	3.5%
O=C(NC(=S)Nc1ccccc1N1CCCC1)c1ccccc1Br	11.2µM*	nt	10µM*	nt	nt	18.4%
Cc1cc(/C=C2\C(=O)NC(=O)N(C)C2=O)c(C)n1-c1ccc2c(c1)OCO2	?	19.0%	-49.7%	-31.9%	-18.7%	-15.3%
N#Cc1cccc(NC(=O)N2CCCC3(CCN(C(=O)Oc4ccccc4)CC3)C2)c1	nt	nt	-2.5%[12.7 µM]	nt	nt	10.6%
CCOP(=O)(Cc1ccc(C#N)o1)OCC	5.2%	30.6%	?	-8.7%	-6.6%	8.3%
S=c1[nH]nc(C2CC2)n1Cc1ccccc1	nt	-15.7%	6.31µM*	15.8µM*	?	56.2µM*
COc1ccc(O)c(CN2CCCC(C(=O)c3sccc3C)C2)c1 (configuration not stated)	?	-22.3%	50.1µM*	-27.7%[57.1 µM]	-11.3%	4.1%
O=CN1CC2CC(C1)c1cccc(=O)n1C2 (configuration not stated)	nt	nt	nt	nt	nt	24.0%
CN1C(=O)C(O)N=C(c2ccccc2)c2cc(Cl)ccc21 (configuration not stated)	nt	nt	21.7%[59 µM]	nt	nt	-8.7%
NCCc1c[nH]c2ccc(C(N)=O)cc12	-0.2%	38.9%	35.5µM*!	0.0%	3.9%	20.5%
NC[C@@H]1O[C@H](OC2[C@@H](CO)O[C@@H](OC3[C@H](O)[C@H](N)C[C@H](N)[C@H]3OC3O[C@H](CO)[C@@H](O)[C@H](O)[C@@H]3N)[C@H]2O)C(N)[C@H](O)[C@@H]1O (some centres not stated)	nt	nt	23.5%[59 µM]	nt	nt	11.7%
O=c1[nH]c(=S)n(-c2ccccc2F)c(O)c1C=Nc1ccc(N2CCOCC2)cc1	-21.7%	9.5%	-8.2%[59 µM]	-19.8%	-14.8%	0.7%
CC(CNC(=O)c1cccnc1)NC(=O)c1cccnc1 (configuration not stated)	nt	nt	?	nt	nt	2.0%
O=C1CCCc2c1nc(-c1ccccc1)n2O	4.3%	-14.5%	-24.0%[12.7 µM]	-22.4%	?	10.4%
COc1cc(N2CCOCC2)ccc1/C=C1\C(=O)NC(=O)N(C2CCCCC2)C1=O	-36.6%	13.2%	?	-14.8%	?	10.4%
O=CC(Br)P(=O)(N1CCOCC1)N1CCOCC1 (configuration not stated)	-6.3%	-23.2%	nt	-16.3%	?	25.1µM*

From PubChem
